# Source: PubChem
# U2OS ROS induce: inducers of reactive oxygen species in cancer cells. hit rate 2% among 46,000. U2OS ROS induction, H2DCF-DA fluorescence. ROS induction (% of piperlongumine), % at 10 µM; in the data active = ROS induction above about 79%, passing the limit was not always enough
# A number is an active result; . = inactive. Many of the other results were omitted from the sample, so hits are more common in it than they were.
SMILES,U2OS ROS induce
OC[C@H]1O[C@@H](Oc2ccc(/C=C/c3cc(O)cc(O)c3)cc2O)[C@H](O)[C@@H](O)[C@@H]1O,.
C[C@@H]1CN([C@@H](C)CO)C(=O)CCCn2nncc2CO[C@@H]1CN(C)C(=O)Oc1ccc2ccccc2c1,.
O=C(CCCN1CCC2(CC1)C(=O)NCN2c1ccccc1)c1ccc(F)cc1,98.1
CCCCc1nc2ccccc2c(=O)n1-c1ccc(C)cc1,.
C[CH2][Hg][S]c1ccccc1C(=O)O,135.9
Clc1cccc(N2CCNCC2)c1,.
COc1cc2c(c(OC)c1OC)-c1cc3c(cc1[C@H](OC(C)=O)[C@H]1COC(=O)[C@@H]1C2)OCO3,.
C=CC1C[N+]2([O-])CCC1CC2C(O)c1ccnc2ccccc12 (stereo not drawn),.
CCC(C)(O)C(=O)O[C@H]1C(=O)O[C@@H]2C[C@H]3C(C)=CC(=O)[C@@H](O)[C@]3(C)[C@H]3[C@@]4(O)OC[C@]32[C@@H]1[C@@H](C)[C@H]4O (stereo partly drawn),.
O=C(c1ccc2nc(N3CCCCC3)sc2c1)N1CCC2(CC1)OCCO2,.
N#CC(c1ccccc1)c1ccccc1,.
COc1ccc(OC)c(NC(=S)NCCc2cnc[nH]2)c1,.
CC1=CC(=O)C2=C(C)C[C@H](O)[C@@H]3[C@H](OC(=O)[C@@H]3C)[C@@H]12,.
C[C@@H]1CN([C@H](C)CO)C(=O)CCCn2nncc2CO[C@@H]1CN(C)C(=O)Oc1ccc2ccccc2c1,149.4
O=C(c1ccco1)c1cn(CCCOc2ccccc2)c2ccccc12,.
COC(=O)C12CC3CC(C(C)O)C1N(CCc1c2[nH]c2cc(OC)ccc12)C3 (stereo not drawn),.
Cc1ccc(NC(=O)c2cccc(OC(=O)N(C)c3ccccc3)c2)cc1C,.
CO[C@H]1[C@H](O)[C@H](O[C@H]2CC[C@]3(C)C4CC[C@]5(C)C(C6=CC(=O)OC6)CC[C@]5(O)C4CC[C@@H]3C2)O[C@@H](C)[C@@H]1O (stereo partly drawn),.
O=C(NC1CN2CCC1CC2)c1cccc(Cl)c1 (stereo not drawn),87.7
COC(=O)C1=COC(C)C2CN3CCc4c([nH]c5cc(OC)ccc45)C3CC12 (stereo not drawn),103.3
C=C(CO)C(=O)O[C@H]1C/C(C)=C\CC/C(CO)=C\[C@H]2OC(=O)C(=C)[C@H]12,.
CC(/C=C/[C@@]1(C)[C@H](C)CCC(=O)[C@@H]1C)=C\Cc1c(O)c(Cl)c(C)c(C=O)c1O,.
C[C@@H]1CN([C@H](C)CO)C(=O)CCCn2nncc2CO[C@H]1CN(C)C(=O)Oc1ccc2ccccc2c1,.
C/C=C(/C)C(=O)O[C@H]1C(C)=C2[C@H]([C@@H]1OC(=O)CCCCC)[C@@](C)(OC(C)=O)C[C@H](OC(=O)CCC)[C@@]1(O)[C@H]2OC(=O)[C@@]1(C)O,.
CCOC(=O)C1=C(N)Oc2c(c(=O)oc3ccccc23)C12C(=O)N(CC(=O)OC)c1ccccc12 (stereo not drawn),97.1
SMILES,U2OS ROS induce
C/C1=C/[C@@H](C)C/C=C/[C@H]2[C@@H]3O[C@]3(C)[C@@H](C)[C@H]3[C@H](Cc4c[nH]c5ccccc45)NC(=O)[C@]32C(=O)/C=C\C(=O)[C@@H]1O,.
CC(=O)OC[C@]12C[C@H](O)C(C)=C[C@H]1O[C@@H]1[C@H](O)[C@@H](OC(C)=O)[C@@]2(C)[C@]12CO2,.
CC1(C)C(=O)C=C[C@@]2(C)C1C(=O)C(=O)[C@]1(C)C2CC[C@@]2(C)[C@H](c3ccoc3)C[C@H]3O[C@]321 (stereo partly drawn),178.5
Cc1nc(-c2ccccc2)nc(OC(=O)N(C)C)c1Oc1cccc(C(F)(F)F)c1,.
C=C1[C@@H](C)[C@H]2[C@H](Cc3ccccc3)NC(=O)[C@]23OC(=O)/C=C\[C@H](O)CCC[C@@H](C)C/C=C/[C@H]3[C@@H]1O,.
O=[P+](c1ccccc1)c1ccccc1,.
CNc1ccccc1C(=O)O,.
O=C1NCN(c2ccccc2)C12CCN(CCCOc1ccc(F)cc1)CC2,.
Cc1ccc(S(=O)(=O)N2CCCCC2)cc1C(=O)Oc1cccc2cccnc12,.
O=C(Cn1cc(C(=O)c2ccccc2)c2ccccc21)Nc1ccc(F)cc1,.
C/C=C\C(=O)O[C@@H]1C[C@H]2O[C@@H]3C=C(C)C(=O)C[C@]3(C)[C@]1(C)[C@]21CO1,.
COC(=O)C1=COC(C)C2CN3CCC4(C(=O)Nc5ccccc54)C3CC12 (stereo not drawn),.
CN(CC(=O)Nc1ccc(Cl)cc1C(=O)c1ccccc1)S(=O)(=O)c1ccc(Cl)cc1,.
CCOC(=O)C1=C(N)Oc2c(c(=O)oc3ccccc23)C1c1ccccc1 (stereo not drawn),.
C=C(CO)C(=O)O[C@H]1CC(=C)[C@@H]2C[C@H](O)C(=C)[C@@H]2[C@H]2OC(=O)C(=C)[C@@H]21,96.1
